# Test results: PubChem BioAssay (NCI)
# Compounds without any hit were thinned out: in the full panel of roughly 83,000, 20% have a hit.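 Each cell line was grown in a 96-well plate and treated with one concentration of compound for 48 hours. Values below 10 were considered active.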 A number with no mark means an inactive call. Activity calls are given as the source filed them.
# Assays:
# Assay in all cases: NCI-60 one-dose screen, 48 h (100 = growth as untreated, 0 = no growth, -100 = all killed)
# [1] = test system: SK-MEL-2 melanoma; conditions: 10 µM unless noted
# [2] = test system: EKVX NSCLC; conditions: 10 µM unless noted
# [3] = test system: SN12C renal; conditions: 10 µM unless noted
# [4] = test system: TK-10 renal; conditions: 10 µM unless noted
# [5] = test system: ACHN renal; conditions: 10 µM unless noted
# [6] = test system: CAKI-1 renal; conditions: 10 µM unless noted
# [7] = test system: A498 renal; conditions: 10 µM unless noted
# [8] = test system: CCRF-CEM leukemia; conditions: 10 µM unless noted
# [9] = test system: MOLT-4 leukemia; conditions: 10 µM unless noted
# [10] = test system: SR leukemia; conditions: 10 µM unless noted
# [11] = test system: RPMI-8226 leukemia; conditions: 10 µM unless noted
# [12] = test system: OVCAR-8 ovarian; conditions: 10 µM unless noted
# [13] = test system: OVCAR-5 ovarian; conditions: 10 µM unless noted
# [14] = test system: OVCAR-4 ovarian; conditions: 10 µM unless noted
# [15] = test system: SK-OV-3 ovarian; conditions: 10 µM unless noted
# [16] = test system: IGROV1 ovarian; conditions: 10 µM unless noted
# [17] = test system: OVCAR-3 ovarian; conditions: 10 µM unless noted
# [18] = test system: HS 578T breast; conditions: 10 µM
# [19] = test system: NCI/ADR-RES ovarian; conditions: 10 µM unless noted
# [20] = test system: UO-31 renal; conditions: 10 µM unless noted
Compound,growth [1],growth [2],growth [3],growth [4],growth [5],growth [6],growth [7],growth [8],growth [9],growth [10],growth [11],growth [12],growth [13],growth [14],growth [15],growth [16],growth [17],growth [18],growth [19],growth [20]
CCN(C(=O)Nc1cccc2ccccc12)c1ccccc1,108%,95.9%,103%,108%,99.5%,99.9%,90.2%,109%,72.6%,90.2%,103%,74.3%,91.6%,99.9%,96.2%,90.4%,108%,111%,102%,
CC(C)=CCC[C@H](C)c1ccc(C)c2c1OCN(CCO)C2,99.2%,97.2%,79.6%,88.4%,90.1%,91.6%,47.2%,87.5%,101%,,83.2%,86.3%,83.7%,79%,105%,66.7%,86.1%,75.6%,73.5%,
NC(=Nc1ccccc1)SCCCSC(N)=Nc1ccccc1,90.8%,78.8%,89.3%,101%,81.5%,76.4%,80.2%,79.3%,,94.6%,73.4%,86.4%,86.4%,76.8%,97.3%,80.1%,,89%,85.5%,
O=C(CSc1ccc(Cl)cc1)Nc1ccc(-c2nc3ccccc3s2)c(Cl)c1,92.9%,59.6%,46.5%,85.4%,54.1%,53.5%,32.1%,,68.3%,,38.5%,50.8%,99.1%,57.6%,94.7%,69.4%,-10.9% (active),79.1%,62%,
CCNS(=O)(=O)c1ccc(C)cc1,116%,106%,98.5%,115%,96.4%,,,89.7%,95.9%,122%,99.1%,100%,97.2%,103%,112%,98.3%,111%,,108%,97.3%
C=CCn1c(SCC(=O)Nc2ccc(/C(C)=N\O)cc2)nnc1-c1cc(-c2ccccc2)nc2ccccc12,72.1%,55%,69.3%,74.5%,38.4%,,65.1%,18.2%,3.61% (active),,47.1%,53.5%,85.8%,75%,79.6%,0.364% (active),58.3%,85.8%,52.8%,40.6%
CCCCCNCCCCCNc1cc(OC)cc2cccnc12,99%,101%,92.7%,78.7%,94.3%,,75%,95.2%,,,,,87.2%,37.1%,91.2%,98.3%,75.6%,102%,88.6%,46%
COc1cc(/C=C/C(=O)c2ccc(NC(=O)CSc3nnc(-c4ccc(Cl)cc4)n3-c3ccccc3)cc2)cc(OC)c1OC,81.1%,75.1%,74.5%,89.4%,82.4%,,77.5%,57.8%,40.8%,,9.23% (active),62.3%,,57.2%,86.6%,74.7%,73.4%,92.9%,87.9%,
C=CCn1c(SCC(=O)Nc2ccc(C(=O)/C=C/c3ccccc3)cc2)nnc1-c1ccc(OC)c(OC)c1,85.2%,80.7%,74.7%,87.6%,86.8%,,75%,83.7%,58.2%,,2.52% (active),78.5%,108%,72.5%,93.4%,81.6%,78.1%,96.4%,80.1%,55.7%
COc1ccc(NC(=O)/C=C/c2ccc(NC(=O)N3CCCC3)cc2)cn1,104%,92.8%,98.7%,104%,114%,100%,99.4%,97%,101%,106%,99.5%,101%,113%,101%,101%,105%,103%,95.9%,107%,
COc1cc2c(cc1OC)C(=O)C(Br)CC2 (configuration not stated),81.6%,,44.4%,53.7%,42.1%,10.4%,73.6%,3.35% (active),13.3%,19.8%,20.6%,33%,73.7%,52.7%,83.2%,41.7%,38.9%,88.8%,,39.4%
COc1ccc2c(c1)CCCC21C(=O)Nc2ccccc21 (configuration not stated),96%,104%,,95.4%,105%,103%,99.7%,97.9%,76.2%,80.5%,96.9%,95.5%,106%,98.8%,100%,102%,69.6%,107%,104%,82.4%
CCCCNCC(O)c1cc2c(Cl)cc(Cl)cc2c2cc(C(F)(F)F)ccc12 (configuration not stated),-65.4% (active),,-82.2% (active),-88.2% (active),-78.7% (active),-65.1% (active),-19.7% (active),-49.6% (active),-54.8% (active),-68% (active),-38.8% (active),-56% (active),-81.2% (active),-89.7% (active),-22.8% (active),-65.2% (active),-91.1% (active),-51.6% (active),-64% (active),-81.2% (active)
COC1CC(N)C2OC(c3ccccc3)OCC2O1 (configuration not stated),114%,,99.3%,101%,99.3%,96.8%,111%,93.3%,100%,98%,92.8%,98.4%,94.4%,97.5%,115%,110%,111%,96.6%,,97.6%
Cc1c(C)c(C)c([N+](=O)[O-])c([N+](=O)[O-])c1C,103%,90.7%,,91.3%,98.9%,,67.9%,121%,,99.8%,119%,102%,84.5%,,111%,122%,98.5%,96.5%,99.4%,81.8%
Cc1cc(C)cc(Nc2cc(C)nc3nc(C(F)(F)F)nn23)c1,22.6%,,31.9%,46.1%,28.6%,12.4%,67%,16.9%,18.4%,29.6%,40%,17.5%,63.3%,37.3%,47.8%,21.6%,8.97% (active),71.7%,,2.04% (active)
